From PubChem BioAssay AID1159580 (chemical genetic matrix, 2015)
Several values for one entry are separate records, joined by “and”; a condition that tells them apart may be missing. Identical values can stand only once. The campaign covered roughly 5,500 compounds. About 2,000 (36%) were called active. About 18% were inconclusive and are not listed. Rule as the data show it: active = normalized growth mostly below about 0.91 (no sharp cut-off); inconclusive = no clear call, values can overlap the other calls; inactive = mostly above about 0.92. This is one part of the list.

Experiment: chemical genetic growth profiling, strain panel (AID 1159580);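 also: tested at 20 µM; growth read once vehicle control cultures reached saturation at 30 °C; 1 = growth at the plate median or of vehicle wells; lower values mean less growth of the strain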
Conditions: S. cerevisiae deletion strains, growth OD

Measured: normalized growth

CC(=O)OCC(=O)[C@@]12OC(C)(C)O[C@@H]1CC1C3C[C@H](F)C4=CC(=O)C=C[C@]4(C)[C@@]3(F)[C@@H](O)C[C@@]12C (some centres not stated)
inactive: locus YAL013W, strain DEP1, hits give low values 1 | locus YAL021C, strain ccr4, hits give low values 1.01 | locus YAL026C, strain drs2, hits give low values 1.02 | locus YAL030W, strain snc1, hits give low values 1.02 | locus YBL061C, strain skt5, hits give low values 1.03 | locus YBR009C, strain hhf1, hits give low values 1.01 | locus YBR021W, strain FUR4, hits give low values 0.996 | locus YBR023C, strain chs3, hits give low values 1.03 | locus YBR171W, strain sec66, hits give low values 1.03 | locus YBR229C, strain ROT2, hits give low values 1.01 | locus YBR231C, strain swc5, hits give low values 0.989 | locus YBR279W, strain paf1, hits give low values 1.03 | locus YCL011C, strain gbp2, hits give low values 1.04 | locus YCL016C, strain dcc1, hits give low values 1.03 | locus YCL029C, strain bik1, hits give low values 1.01 | locus YCL061C, strain MRC1, hits give low values 1.01 | locus YCL069W, strain vba3, hits give low values 1.02 | locus YCR088W, strain abp1, hits give low values 1.02 | locus YDL005C, strain med2, hits give low values 1.03 | locus YDL035C, strain GPR1, hits give low values 0.99 | locus YDL040C, strain nat1, hits give low values 1.02 | locus YDL074C, strain BRE1, hits give low values 1.01 | locus YDL101C, strain DUN1, hits give low values 1.01 | locus YDL134C, strain PPH21, hits give low values 0.99 | locus YDL185W, strain tfp1, hits give low values 1.02 | locus YDL192W, strain arf1, hits give low values 1.02 | locus YDR001C, strain nth1, hits give low values 1.02 | locus YDR069C, strain doa4, hits give low values 0.998 | locus YDR101C, strain arx1, hits give low values 0.965 | locus YDR137W, strain rgp1, hits give low values 1.03 | locus YDR150W, strain NUM1, hits give low values 1.01 | locus YDR159W, strain sac3, hits give low values 0.989 | locus YDR162C, strain NBP2, hits give low values 0.989 | locus YDR195W, strain ref2 0.999 | locus YDR297W, strain sur2, hits give low values 1.02 | locus YDR318W, strain mcm21, hits give low values 1.02 | locus YDR334W, strain swr1, hits give low values 1.02 | locus YDR335W, strain msn5, hits give low values 1.03 | locus YDR388W, hits give low values 1.01 | locus YDR392W, strain spt3, hits give low values 0.981 | locus YDR502C, strain sam2, hits give low values 1 | locus YEL003W, strain gim4, hits give low values 1.02 | locus YEL037C, strain rad23, hits give low values 1.02 | locus YEL061C, strain CIN8 (second series), hits give low values 1.02 | locus YEL061C, strain CIN8, hits give low values 1.01 | locus YER015W, strain faa2, hits give low values 1.02 | locus YER016W, strain bim1, hits give low values 1.01 | locus YER110C, hits give low values 1.02 | locus YER111C, strain swi4, hits give low values 1.04 | locus YER155C, strain BEM2 (second series), hits give low values 0.995 | locus YER155C, strain BEM2, hits give low values 1.01 | locus YER167W, strain BCK2, hits give low values 0.996 | locus YFR010W, strain ubp6, hits give low values 1.01 | locus YGL078C, strain dbp3, hits give low values 1.02 | locus YGL086W, strain mad1, hits give low values 0.992 | locus YGL167C, strain pmr1, hits give low values 1.02 | locus YGL173C, strain kem1, hits give low values 1.02 | locus YGL227W, strain vid30, hits give low values 1.03 | locus YGL240W, strain doc1, hits give low values 1.01 | locus YGL248W, strain PDE1, hits give low values 1.01 | locus YGL253W, strain hxk2, hits give low values 1.01 | locus YGR135W, strain pre9, hits give low values 1.07 | locus YGR252W, strain gcn5, hits give low values 1.1 | locus YHR013C, strain ard1, hits give low values 1.04 | locus YHR027C, strain rpn1, hits give low values 1.02 | locus YHR030C, strain SLT2, hits give low values 0.995 and 0.988 | locus YHR079C, strain IRE1 (second series), hits give low values 1.01 | locus YHR079C, strain IRE1, hits give low values 1 | locus YHR094C, strain hxt1, hits give low values 1.02 | locus YHR129C, strain ARP1, hits give low values 1.01 | locus YHR142W, strain chs7, hits give low values 1.04 | locus YHR200W, strain rpn10, hits give low values 1.01 | locus YIL066C, strain RNR3, hits give low values 1 | locus YIL073C, strain SPO22, hits give low values 1.02 | locus YIL125W, strain kgd1, hits give low values 1 | locus YIR030C, strain dcg1, hits give low values 1.03 | locus YJL092W, strain hpr5, hits give low values 1.03 | locus YJL095W, strain BCK1 (second series), hits give low values 1.02 | locus YJL095W, strain BCK1, hits give low values 1.03 and 0.999 | locus YJL115W, strain asf1, hits give low values 1.01 | locus YJL129C, strain trk1, hits give low values 1.03 | locus YJL134W, strain LCB3, hits give low values 1.01 | locus YJL154C, strain vps35, hits give low values 1.02 | locus YJL164C, strain tpk1, hits give low values 1.02 | locus YJL166W, strain qcr8, hits give low values 1.04 | locus YJL168C, strain set2, hits give low values 1.02 | locus YJL187C, strain SWE1 (second series), hits give low values 1.01 | locus YJL187C, strain SWE1, hits give low values 1.02 | locus YJR043C, strain POL32, hits give low values 0.999 | locus YJR066W, strain TOR1, hits give low values 0.937 | locus YJR075W, strain HOC1, hits give low values 1 | locus YKL009W, strain mrt4, hits give low values 1.01 | locus YKL068W, hits give low values 1.01 | locus YKL085W, strain MDH1 (second series), hits give low values 1.01 | locus YKL085W, strain MDH1, hits give low values 1.01 | locus YKL160W, strain elf1, hits give low values 1.05 | locus YKR001C, strain vps1, hits give low values 1 | locus YKR026C, strain gcn3, hits give low values 1.02 | locus YKR091W, strain srl3, hits give low values 1.02 | locus YLL001W, strain dnm1, hits give low values 1.03 | locus YLL026W, hits give low values 1.02 | locus YLL041C, strain sdh2, hits give low values 1.01 | locus YLR027C, strain aat2, hits give low values 1.01 | locus YLR039C, strain RIC1, hits give low values 1.06 | locus YLR058C, strain SHM2, hits give low values 1.01 | locus YLR102C, strain apc9, hits give low values 1.01 | locus YLR113W, strain HOG1, hits give low values 1.02 | locus YLR221C, strain rsa3, hits give low values 1.03 | locus YLR258W, strain gsy2, hits give low values 1.04 | locus YLR262C, strain YPT6 (second series), hits give low values 1.04 | locus YLR262C, strain YPT6, hits give low values 0.987 | locus YLR268W, strain sec22, hits give low values 1.01 | locus YLR320W, strain mms22, hits give low values 1.06 | locus YLR330W, strain CHS5, hits give low values 1.01 | locus YLR342W, strain FKS1 (second series), hits give low values 1.03 | locus YLR342W, strain FKS1, hits give low values 1.03 | locus YLR357W, strain rsc2, hits give low values 1.01 | locus YLR370C, strain arc18, hits give low values 1.03 | locus YLR371W, strain rom2, hits give low values 1.01 | locus YLR384C, strain iki3, hits give low values 1.03 | locus YLR418C, strain cdc73, hits give low values 1.03 | locus YML016C, strain PPZ1, hits give low values 1 | locus YML032C, strain rad52, hits give low values 0.996 | locus YML120C, strain ndi1, hits give low values 1.04 | locus YML124C, strain tub3, hits give low values 1.03 | locus YMR058W, strain fet3, hits give low values 1.01 | locus YMR078C, strain ctf18, hits give low values 1.01 | locus YMR125W, strain sto1, hits give low values 1.03 | locus YMR129W, hits give low values 1.02 | locus YMR205C, strain PFK2, hits give low values 1.05 | locus YMR223W, strain ubp8, hits give low values 1.05 | locus YMR231W, strain pep5, hits give low values 1.02 | locus YMR307W, strain GAS1, hits give low values 1.04 | locus YNL067W, strain RPL9B, hits give low values 0.995 | locus YNL071W, strain lat1, hits give low values 1.03 | locus YNL153C, strain GIM3, hits give low values 1.01 | locus YNL183C, strain NPR1, hits give low values 0.945 | locus YNL209W, strain ssb2, hits give low values 1.03 | locus YNL233W, strain BNI4, hits give low values 1.01 | locus YNL248C, strain rpa49, hits give low values 1.02 | locus YNL250W, strain rad50, hits give low values 1.03 | locus YNL271C, strain bni1, hits give low values 1.04 | locus YNL298W, strain CLA4, hits give low values 1.04 | locus YNL307C, strain MCK1, hits give low values 1.02 | locus YNL322C, strain KRE1 (second series), hits give low values 1.04 | locus YNR049C, strain mso1, hits give low values 1.02 | locus YNR052C, strain pop2, hits give low values 1.01 | locus YOL006C, strain TOP1, hits give low values 1.03 | locus YOL012C, strain htz1 2.14 | locus YOL147C, strain pex11, hits give low values 1.02 | locus YOR001W, strain rrp6, hits give low values 1 | locus YOR061W, strain CKA2, hits give low values 1.01 | locus YOR069W, strain VPS5, hits give low values 1.01 | locus YOR070C, strain gyp1, hits give low values 1.03 | locus YOR080W, strain dia2, hits give low values 1.02 | locus YOR083W, strain WHI5, hits give low values 1.04 | locus YOR106W, strain vam3, hits give low values 1.05 | locus YOR136W, strain idh2, hits give low values 1.01 | locus YOR144C, strain elg1, hits give low values 1 | locus YOR184W, strain ser1, hits give low values 1.01 | locus YOR231W, strain MKK1, hits give low values 0.999 | locus YOR265W, strain rbl2, hits give low values 1.02 | locus YOR270C, strain vph1, hits give low values 1.03 | locus YOR290C, strain snf2, hits give low values 0.982 | locus YOR316C, strain cot1, hits give low values 1.01 | locus YPL051W, strain arl3, hits give low values 1.02 | locus YPL055C, strain LGE1, hits give low values 1.01 | locus YPL078C, strain atp4, hits give low values 1.04 | locus YPL106C, strain sse1, hits give low values 1 | locus YPL240C, strain hsp82, hits give low values 1.01 | locus YPL241C, strain CIN2, hits give low values 0.999 | locus YPL256C, strain CLN2, hits give low values 0.974 | locus YPR119W, strain clb2, hits give low values 1.01 | locus YPR141C, strain kar3, hits give low values 1.02 | locus YPR163C, strain tif3, hits give low values 1.02 | locus YPR167C, strain met16, hits give low values 1.02 | strain wtn01, hits give low values 1.02
